Results from PubChem BioAssay (NCATS).
Records with an inconclusive call do not appear. Values without a mark were called inactive. Calls follow the shape of the dose curve; as a rule, active = well fitted inhibition curve with a large enough effect; inconclusive = small, poorly fitted or top-dose-only effect; inactive = no such curve, though single readings can be large or run the other way.

Target: Rap guanine nucleotide exchange factor 3 (Homo sapiens) (UniProt O95398)
Assay: Counterscreen qHTS for antagonist of cAMP-regulated guanine nucleotide exchange factor 3 (EPAC1) (AID 1645888); also: % of control where 0% means no effect
Details: Rap1B-BODIPY-GDP nucleotide exchange, fluorescence; series mostly up to 154 µM; activity change, negative = inhibition: at the top concentration
Description: Assay Provider (PI): Xiaodong Cheng Ph.D. The University of Texas Medical Branch, […], TX MLPCN Grant: NS066510 In multi-cellular eukaryotic organisms, the effects of cAMP are transduced by two ubiquitously-expressed intracellular cAMP receptors, the classic protein kinase A/cAMP-dependent protein kinase (PKA/cAPK) and the more recently discovered exchange protein directly activated by cAMP/cAMP-regulated guanine nucleotide exchange factor (EPAC/cAMP-GEF). Both PKA and EPAC are ubiquitously expressed in all tissues, and an increase in intracellular cAMP levels will lead to the activation of both PKA and EPAC. Therefore, careful dissections of the individual role and relative contribution of EPAC and PKA within the overall cAMP signaling in various model systems are critical for further elucidating the mechanism of cAMP signaling. To date no EPAC-specific antagonists and agonist, as well as isoform-specific agonists have been reported, and developing EPAC-specific pharmacological probes to determine the physiological functions that EPAC play in the overall cAMP-mediated signaling remains a major challenge within the research field. Furthermore, identified regulators of EPAC may lead to new mechanism-based therapeutic strategies specifically targeting the EPAC / cAMP-signaling components as EPAC has been implicated to play important roles in major human pathological conditions such as diabetes, heart disease, and cancer. This qHTS will be used to screen the Molecular Libraries Small Molecule Repository (MLSMR) as a concentration-titration series using the NCGC unique quantitative screening (qHTS) platform to find activators for EPAC1. In addition, this assay will also be used as a counterscreen for the EPAC2 qHTS. This fluorescent based assay is developed and validated for EPAC1 that measures exchange using EPAC effector Rap1 complex with BODIPY-GDP, a GDP analog with a tethered fluorophores. Activators are identified by monitoring the change in fluorescence signal as the exchanged free BODIPY-GDP has a reduced fluorescence compared to Rap1-bound BODIPY-GDP. Increase in signal (activation) is the desired outcome for the EPAC1 agonist while no activity in this assay is desired for the EPAC2 agonist counterscreen. Reference: [1] de Rooij, J., Zwartkruis, F. J., Verheijen, M. H., Cool, R. H., Nijman, S. M., Wittinghofer, A., and Bos, J.L. (1998) Nature 396, 474-477. Kawasaki, H., Springett, G. M., Mochizuki, N., Toki, S., Nakaya, M., Matsuda, M., Housman, D. E., and Graybiel, A. M. (1998) Science 282, 2275-2279.
EPAC1 Counterscreen PROTOCOL TABLE SEQUENCE No. (e.g., 1, 2, 3, etc.); […] (e.g., Cells, Incubation, Reagent, etc.); VALUE and DESCRIPTION. 1. Reagent. 3 uL. [1x] 250 nM Rap1B-BODIPY-GDP, and 50 uM GDP. 2a. Compound. 23 nL. Control 6,572 uM cAMP (working concentration). 2b, 2c. Compound. 23 nL. Control activator and inhibitor; 234 - 30,000 uM cAMP and 16.4 - 10,000 uM. 2d. Compound. 46 nL. MLSMR follow-up library; 0.64 - 10,000 uM. 3. Time. 15 sec, 1000rpm. Centrifuge. 4. Time. 5 min. Incubation at room temperature. 5. Detector. Fluorescence. (Read 1), Ex/Em = 480 nm / 540 nm. 6. Time. 30 min. Incubation at room temperature. 7. Detector. Fluorescence. (Read 2), Ex/Em = 480 nm/ 540 nm. 8. Reagent. 1uL. Dispense either [4x] 10 uM cAMP or buffer. 9. Time. 15 sec, 1000 rpm. Centrifuge. 10. Time. 5 min. Incubation at room temperature. 11. Detector. Fluorescence. (Read 3), Ex/Em = 480 nm / 540 nm. 12. Time. 30 min. Incubation at room temperature. 13. Detector. Fluorescence. (Read 4), Ex/Em = 480 nm / 540 nm. NOTES (numbers refer to Sequence numbers above; values are from representative experiments) 1. Medium-binding black solid-bottom Greiner plates (789176-F). Dispense 3 uL of [1x] 250 nM Rap1B-BODIPY-GDP, and 50 uM GDP into columns 1 to 48. 2a. Control compound cAMP (6,572 uM, column 3, rows 1 to 32) single pin-transferred for a [final] of 50 uM. 2b. […]

Sequence of Rap guanine nucleotide exchange factor 3 (Homo sapiens) (O95398 whole entry, looked up): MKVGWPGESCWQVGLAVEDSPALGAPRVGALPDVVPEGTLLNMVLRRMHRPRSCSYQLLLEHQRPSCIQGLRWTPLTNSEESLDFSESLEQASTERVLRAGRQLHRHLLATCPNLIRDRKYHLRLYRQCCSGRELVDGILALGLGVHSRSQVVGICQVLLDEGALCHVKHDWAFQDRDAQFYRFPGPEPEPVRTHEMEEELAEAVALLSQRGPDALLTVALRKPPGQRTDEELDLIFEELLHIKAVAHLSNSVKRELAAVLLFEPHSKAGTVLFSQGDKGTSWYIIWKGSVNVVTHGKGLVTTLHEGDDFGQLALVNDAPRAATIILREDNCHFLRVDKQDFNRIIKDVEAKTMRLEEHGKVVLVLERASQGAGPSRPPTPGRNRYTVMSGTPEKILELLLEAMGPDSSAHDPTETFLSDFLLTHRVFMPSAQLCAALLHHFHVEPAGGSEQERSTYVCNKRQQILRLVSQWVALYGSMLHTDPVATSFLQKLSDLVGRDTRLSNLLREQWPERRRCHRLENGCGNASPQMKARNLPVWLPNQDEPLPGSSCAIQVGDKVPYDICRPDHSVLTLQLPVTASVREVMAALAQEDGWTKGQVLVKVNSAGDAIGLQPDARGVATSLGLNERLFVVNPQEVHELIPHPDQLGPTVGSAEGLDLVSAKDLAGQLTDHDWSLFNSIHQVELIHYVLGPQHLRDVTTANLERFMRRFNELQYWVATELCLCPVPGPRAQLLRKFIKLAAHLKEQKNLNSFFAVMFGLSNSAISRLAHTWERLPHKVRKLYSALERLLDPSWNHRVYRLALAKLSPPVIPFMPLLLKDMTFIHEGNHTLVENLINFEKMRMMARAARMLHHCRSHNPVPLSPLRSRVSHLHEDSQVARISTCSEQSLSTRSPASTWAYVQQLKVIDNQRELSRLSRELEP

| Compound | activity change, negative = inhibition |
| --- | --- |
| COc1cc(/C=C/c2nc3ccccc3c(=O)n2-c2cccc(O)c2)ccc1O | 16.1% |
| Cc1cc(/C=C2/C(=O)NC(=O)N(Cc3ccco3)C2=O)c(C)n1-c1ccccc1O | -13.1% [at 30.8 µM] |
| Cc1ccc(CN2CCCN(Cc3ccccc3C)S2(=O)=O)cc1 | -4.98% |
| O=[N+]([O-])c1ccc(N(CCO)CCO)c2c1no[n+]2[O-] | 65% |
| COc1cccc(C(c2nnnn2Cc2ccccc2)N2CCC(n3c(=O)[nH]c4ccccc43)CC2)c1OC (stereo not given) | 0.898% |
| CC(c1ccccc1)(c1ccccc1)c1ccncc1 | -6.49% [at 30.8 µM] |
| O=C1NCN(c2ccccc2)C12CCN(C(c1cc3ccccc3o1)c1nnnn1C1CCCCC1)CC2 (stereo not given) | -17.4% |
| COc1ccc(-n2c(/C=C/c3ccc(O)c(O)c3)nc3ccccc3c2=O)cc1 | 2.16% |
| CCOC(=O)[C@]12Cc3cc(OC)ccc3[C@H]1N(C1CCCCC1)C(=O)c1ccccc12 | 6.86% |
| O=C(O)CC1OCC=C2CN3CCC45C6=CC(=O)C(=O)C([N+](=O)[O-])=C6NC4C1C2CC35 (stereo not given) | 4.81% |
| OC1/C(=C/c2ccc(C(F)(F)F)cc2)N2CCC1CC2 (stereo not given) | 1.64% |
| COc1cccc(C(c2nnnn2C2CCCCC2)N2CCC3(CC2)C(=O)NCN3c2ccccc2)c1OC (stereo not given) | -29% |
| COc1ccc(OCC(=O)N2CCN(CC3CC4C=CC3C4)CC2)cc1 (stereo not given) | -7.66% [at 30.8 µM] |
| O=C1NCN(c2ccccc2)C12CCN(C(c1cc3ccccc3o1)c1nnnn1C1CCCC1)CC2 (stereo not given) | -0.487% [at 30.8 µM] |
| COc1ccc(N2C(=O)/C(=C/C=C/c3ccccc3[N+](=O)[O-])C(=O)NC2=S)cc1 | 15.6% [at 30.8 µM] |
| CCOC(=O)[C@]12Cc3cc(Cl)ccc3[C@H]1N(C1CCCCC1)C(=O)c1ccccc12 | -0.335% |
| N/C(=N\N=C/c1ccc(-c2ccc(O)c(C(=O)O)c2)o1)N[N+](=O)[O-] | 30.9% |
| COc1ccc(OC)c(N2C(=O)NC(=O)/C(=C/c3ccc([N+](=O)[O-])s3)C2=O)c1 | 10.9% [at 30.8 µM] |
| CCOC(=O)[C@]12Cc3ccccc3[C@H]1N(Cc1ccccc1)C(=O)c1cc(OC)ccc12 | 2.15% [at 30.8 µM] |
| Cc1oc(-c2ccccc2)nc1CN1C(=O)CN=C(c2ccccc2)c2ccccc21 | -7.89% [at 30.8 µM] |

| Compound | activity change, negative = inhibition |
| --- | --- |
| CCN(CC)c1ccc(N=Cc2c(O)n(-c3cc(OC)ccc3OC)c(=O)[nH]c2=O)cc1 | -4.74% [at 30.8 µM] |
| Cc1cc(OC(C)C(=O)N[C@H](C(=O)O)c2ccccc2)c2c3c(c(=O)oc2c1)CCC3 (stereo not given in full) | 7.2% |
| NC(=O)c1ccc(N=Cc2c(O)n(Cc3ccco3)c(=O)[nH]c2=O)cc1 | -24.7% |
| O=C1NC(=O)N(Cc2ccco2)C(=O)/C1=C/C=C/c1ccco1 | -7.48% [at 30.8 µM] |
| O=c1[nH]c(=O)n(-c2cccc(F)c2)c(O)c1/C=C1\C=Nc2ccccc21 | -12.4% |
| O=C(OC1CCN(CCCl)CC1)C(c1ccccc1)c1ccccc1 | -43.6% [at 30.8 µM] |
| COc1cccc(-n2c(/C=C/c3ccc(O)c(O)c3)nc3ccccc3c2=O)c1 | 2.65% [at 30.8 µM] |
| CCC(=NCCCO)c1c(O)n(-c2ccc(OC)cc2)c(=O)[nH]c1=O | -14.3% [at 30.8 µM] |
| CCCCN1C(=O)/C(=C\c2ccco2)C(=O)N(CCc2ccccc2)C1=O | 15.7% |
| CCCCN1C(=O)/C(=C/c2ccc(N(C)C)cc2)C(=O)N(Cc2ccco2)C1=O | 25.6% [at 30.8 µM] |
| CCCNC1=C(C)C(=O)C2=C(C1=O)C(COC(N)=O)[C@]1(OC)C3NC3CN21 (stereo not given in full) | 18.9% |
| Cn1cccc1/C=C1\C(=O)NC(=O)N(Cc2ccco2)C1=O | -2.64% [at 30.8 µM] |
| COP(=O)(/C=C(\Cl)c1ccccc1)/C=C(\Cl)c1ccccc1 | 8.99% |
| CCOC(=O)[C@]12Cc3cc(Cl)ccc3[C@H]1N(CC(=O)OC)C(=O)c1ccccc12 | -21.7% |
| Cc1ccc(N2C(=O)NC(=O)/C(=C\C=C\c3ccco3)C2=O)cc1 | 23.1% |
| O=C1NC(=S)NC(=O)C1=Cc1cccn1-c1ccc(O)cc1 | -4.08% [at 30.8 µM] |
| O=C1Nc2ccccc2/C1=C/c1nc2ccccc2c(=O)n1-c1ccc(O)cc1 | -7.19% [at 30.8 µM] |
| COCCNC(=O)c1c(N)n(CCC(C)C)c2nc3ccccc3nc12 | -2.48% [at 30.8 µM] |
| Cc1cccc(CN2C(=O)CN=C(c3ccccc3)c3cc(Cl)ccc32)c1 | 11.6% |
| CC(=O)C1C2c3ccccc3O[C@@]1(C)N=c1s/c(=C/c3ccoc3)c(=O)n12 (stereo not given in full) | 6.85% |
